Out of some 48,000 compounds screened, about 13,000 (27%) showed an effect of 50% or more. The list shows a part of the results.
Test system: Wolbachia pipientis
Experiment: Anti-Wolbachia Cell-Based Screen
Assay type: functional
Design: scale not given: in the data most compounds retested in dose-response had high values
Settings: 5 µM

Structure (SMILES) | Percent Effect [%]
CCNC(=O)NC(=O)CN1CCOC(c2ccccc2Cl)C1 (stereo not given) | 0.5373
CN(CC1CCC1)C(=O)c1ccc(-c2nc(C3CC3)n[nH]2)cc1 | 0.7414
CC(C)CNC(=O)c1ccc(NC(=O)NC(C)c2ccccn2)cc1 (stereo not given) | -15.83
CC(C)(C)c1cc(NC(=O)CN(Cc2ccco2)Cc2cccs2)on1 | 15.1
Cn1cc(NC(=O)c2ccccn2)cc(Br)c1=O | 3.766
CCCn1nc(C)c(CNC(=O)c2snnc2C)c1C | -13.49
Nc1nc2nc(C3CCN(C(=O)c4cscn4)C3)ccc2s1 (stereo not given) | 104
CC(=O)Nc1nc(C(=O)NC(C)c2ccc(C#N)cc2)cs1 (stereo not given) | 80.7
CCOCCN1C[C@H](c2cccc(OC)c2)[C@@H](N)C1 | -6.771
CCN(CC)C(=O)[C@@H]1C[C@H](NC(=O)c2ccn(C(C)(C)C)c2)CN1C | -2.667
Cc1noc(C)c1CN1C(=O)[C@H]2CC[C@@H]1CN(Cc1cccc(O)c1)C2 | -12.83
CCCN(CCC)C(=O)CN1CCCC1C(=O)N(C)C (stereo not given) | 15.58
CC(C)c1nc(C2CCCN(C(=O)CCCn3ccnc3)C2)no1 (stereo not given) | 94.72
O=C(CN1CCSCC1c1ccccc1)N1CCOCC1 (stereo not given) | -10.11
CC(=O)N1CCC(Cc2nccnc2-c2c(C)n[nH]c2C)C1 (stereo not given) | 110.3
CCn1ccnc1CN1CCCN(C(=O)Cn2nc(C)cc2C)CC1 | -3.678
CN(C)C(C(=O)N1CC(c2ccccn2)C1)c1ccc2c(c1)OCO2 (stereo not given) | -10.36
CN(CC(=O)N1CCCCC1c1nccs1)C1CC1 (stereo not given) | 114.2
CCn1nnnc1-c1cccc(NC(=O)CCOC(C)C)c1 | 1.671
CS(=O)(=O)CCCSCc1ccc(Br)c(F)c1 | -6.245
O=C(O)C(F)(F)F.O=C(O)C(F)(F)F.c1cncc(COCc2nnc3n2CCN(Cc2ccsc2)C3)c1 | -0.7002
COc1ccc(-c2nc(CN3CCc4c(ncn4C)C3)cs2)cc1 | 30.48
O=C(N[C@@H]1CN(c2ncccn2)C[C@@H]2CCCO[C@@H]21)c1ccncc1.O=C(O)C(F)(F)F.O=C(O)C(F)(F)F | -5.975

Structure (SMILES) | Percent Effect [%]
CCOc1cc(CNCc2ncc[nH]2)c(Cl)cc1OC(C)C | -9.365
CCn1cc(S(=O)(=O)NCC(OC)c2cccc(Cl)c2)cn1 (stereo not given) | -3.186
Cc1nc(N(C)C)nc2c1COCC21CCN(C(=O)NCC(C)C)C1 (stereo not given) | 114.7
COc1cc(CN(C)C(=O)NC2CC2)ccc1SC | 1.322
Cc1cc(N2CCCC(OC(=O)CCN3CCCC3=O)C2)nc(C)n1 (stereo not given) | -12.05
Cn1cc(-c2nc(CN3CCn4c(nnc4C4CC4)C3)cs2)cn1 | -10.47
CCc1c(NCc2ccncc2)cnn1CC(C)C | -6.7
CC(C)N1CCC2(CCCN(c3nccc(C(F)(F)F)n3)C2)CC1.O=C(O)C(F)(F)F | -13.26
Cc1cc(C)nc(Nc2cncc(C3CCCN(S(C)(=O)=O)C3)n2)n1 (stereo not given) | 101.3
CCc1cc(N2CCC(NCCSc3nnnn3C)CC2)nc(C)n1 | 4.673
CCOc1cccc(C(=O)Nc2ccncc2)c1 | 88.42
CCCN(CC1CC1)S(=O)(=O)c1ccc(NC(C)=O)cc1 | 9.5
COCc1cc(O)nc(C2CCCN(Cc3ccc(OC)cc3)C2)n1 (stereo not given) | 126.6
Cn1cc(S(=O)(=O)Nc2c(F)cccc2N2CCCC2)cn1 | -10.22
CC1CN(CC2CCCCC2)CCN1c1ccc2nncn2n1 (stereo not given) | -9.658
CO[C@H]1CCN(S(=O)(=O)c2cn(C)cn2)[C@H]1Cc1cccnc1.O=C(O)C(F)(F)F.O=C(O)C(F)(F)F | -4.938
CC(C(=O)N(Cc1ccccc1)CC(F)(F)F)S(C)(=O)=O (stereo not given) | 3.578
CCC(CC)CN(C)Cc1nc(-c2ccccc2NS(C)(=O)=O)oc1C | -3.021
CCOc1ccc(-c2nc(C(=O)NCC3CCOC3)cs2)cc1 (stereo not given) | 120.1
Cn1nc(COCC2CC2)c2c1CCN(Cc1ccco1)C2.O=C(O)C(F)(F)F | -12.11
c1cn(CCNc2nc(NC3CC3)nc3c2CCNCC3)nn1 | -2.29
COc1ccc(-c2nc(C3(NC(=O)OC(C)(C)C)CCC3)no2)cn1 | 3.682
OC1(CN2CCCC2)COCCN(c2nccs2)C1 (stereo not given) | -1.349

Structure (SMILES) | Percent Effect [%]
O=C(NCC1CCOC1)c1cc(-c2cccc(Cl)c2)[nH]n1 (stereo not given) | -2.907
CC(C)N1CCC(C(=O)N2CCc3c(nc(CC4CC4)[nH]c3=O)C2)CC1 | -3.187
CCOCC(O)CN1CCN(C(=O)c2cccc(OC)c2)CC1 (stereo not given) | 88.95
CC(C)(C)c1ncc2c(n1)CN(C(=O)C(C)(C)n1cccc1)C2 | 2.811
Cc1cc(CN2CCCC(Cn3cncn3)C2)no1 (stereo not given) | 117
CCN1CCN(C(=O)c2c[nH]c(C(C)C)n2)c2ccccc21 | 16.43
CCn1nc(C)c(-c2cncn2CCN(C)C2CCCC2)c1C.Cl | 94.51
Cc1cnn(C2CN(CC(O)Cn3cccn3)C2)c1 (stereo not given) | -31.52
CCc1nc(C2CCCN2C(=O)c2ccoc2C)no1 (stereo not given) | -2.017
O=C(CN1CSCC1=O)NCC1CCN(c2ccccc2)C1 (stereo not given) | -5.821
Cc1ccc(NC(C)C(=O)NCc2cccs2)cc1C (stereo not given) | -16.27
COc1ccc(F)c(-c2cc(NCCO)nc(N)n2)c1 | -1.904
Cc1ccc(C(F)(F)F)cc1NCC(=O)Nc1c(C)nn(C)c1C | 5.729
CCn1c(C2CCN(C(=O)COCC(F)(F)C(F)F)CC2)n[nH]c1=O | 14.31
CN(CCCNC(=O)CN1CCS(=O)(=O)CC1)c1ccccc1 | 9.575
CN(C)c1ccc(C(=O)N2CCN(C(=O)N3CCCCC3)CC2)nn1 | 6.871
NC(=O)C1CCN(Cn2nc(-c3ccccc3)oc2=O)CC1 | -3.823
CC(O)CNC(=O)NCc1ccc(N2CCNC(=O)C2)cc1 (stereo not given) | -1.608
Cc1cc(CNS(C)(=O)=O)ccc1N(C)C | 110.2
NC(=O)Nc1cccc(CNC(=O)CCCOCc2ccccc2)c1 | -14.12
Cc1ncsc1CCN(C)C(=O)c1ncccc1O | -5.816
CN(C)C(=O)N1CCN(C(=O)C(c2ccccc2F)N(C)C)CC1 (stereo not given) | 0.4283
CC(=O)Nc1ccc(OCc2noc(C(=O)N3CCCCCC3)n2)cc1 | 101

Structure (SMILES) | Percent Effect [%]
CN(C)C(=O)C1CN(Cc2ccc(C#N)cc2)c2ccccc2O1 (stereo not given) | -2.727
Cc1cccnc1CN(C)CC1(O)CCCN(CC2CCCCC2)C1=O (stereo not given) | 93.19
COc1cccc(C(CO)NC(=O)NC(C)C)c1 (stereo not given) | -12.05
O=C(O)C(F)(F)F.O=C(O)C(F)(F)F.O=C1CC(c2ccncc2)C2(CCN(CC3CC3)CC2)N1 (stereo not given) | 90.78
CC(=O)Nc1ccc2nc(CN(C)Cc3snnc3C)ccc2c1 | 89.45
COc1ccccc1S(=O)(=O)N1CCC2(CC1)OCCCC2O (stereo not given) | 6.351
O=C(C1CCCN(Cc2cccc(F)c2)C1)N1CCc2sccc2C1 (stereo not given) | 1.206
CC(C)=CCN1C[C@H]2CC[C@@H]1CN(C(=O)CCc1n[nH]c(C)n1)C2 | -19.43
CN1CCN(C(=O)c2cnn(-c3ccccc3Cl)c2)CC1 | 84.01
CCC[C@H]1CN(C2CCOCC2)C[C@@H]1NC(=O)CCc1cnccn1 | -6.675
Cn1ccnc1CN1CCN(c2ncnc3ccsc23)CC1 | 8.989
CC(C)(C)NC(=O)NC(=O)CNC(C)(C)c1ccc2c(c1)OCCO2 | 3.102
O=C1OCCN1Cc1cccc(C(F)(F)F)c1F | -20.92
Cc1nn(C)c(N(C)C)c1CNC(C)COc1ccc(F)cc1 (stereo not given) | 102.4
Cc1cnn(CC2CN(CCS(=O)(=O)c3ccccc3)CCO2)c1 (stereo not given) | 5.078
CNS(=O)(=O)Cc1ccc(CNC(=O)c2cccc(C)n2)cc1 | 2.12
CCN(CC)c1ncc(Cl)c(C(=O)NC2CC2)n1 | -2.852
Fc1cnc(N2CCCC3(CCN(c4ncccn4)C3)C2)nc1 (stereo not given) | 88.49
Cc1ccccc1S(=O)(=O)N1CCCCC1c1ccn[nH]1 (stereo not given) | 0.4281
CCn1nc(C)cc1S(=O)(=O)N1CCC2(CC(=O)NC2=O)C1 (stereo not given) | -2.488
O=C(Nc1nc[nH]n1)c1cc(-c2ccc(F)cc2)n[nH]1 | 175.6
